Screen size: about 310,000 compounds; about 11,000 (3.5%) were called active. Not shown: some 4% with an inconclusive outcome. The sample holds actives, similar compounds and a random draw of the others, so the mix is not that of the screen. Where a structure was tested more than once in an assay, its records may differ in their call. Values without a mark were called inactive. The call rests on the fitted dose curve; in most records, active means well fitted inhibition curve with a large enough effect; inconclusive means small, poorly fitted or top-dose-only effect, or another doubt; inactive means no such curve, though single readings can be large or run the other way.
biological target: 4'-phosphopantetheinyl transferase ffp (Bacillus subtilis) (UniProt Q9F4F7); experiment: qHTS Assay for Inhibitors of Bacillus subtilis Sfp phosphopantetheinyl transferase (PPTase); conditions: Biochemical Sfp PPTase activity;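 further: the enzyme is Sfp with the accession as filed and its product quenches rhodamine fluorescence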;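 on largest response in the series, negative = inhibition: 0% = enzyme reaction without inhibitor and -100% = no enzyme wells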
Procedure, shortened: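 Fluorescence-quenching assay with 15 nM Sfp, 5 uM rhodamine-CoA and 12.5 uM BHQ-2-labelled ybbR peptide in pH 7.6 Hepes/MgCl2 buffer. Enzyme was pre-incubated with compound for 15 min at room temperature. Rate was taken from the 30-min fluorescence change (525/598 nm).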
Potency means the concentration at half of the fitted maximal effect.

Compound	largest response in the series, negative = inhibition	Potency
Cc1ccc(C)c(N2CCN(C(=O)CCCn3c(=O)c4cccn4c4cccnc43)CC2)c1	14.7%	
COC(=O)c1ccc(/C=N/N2C(C)CCCC2C)cc1 (stereo not drawn)	13.3%	
CC(=O)Nc1cccc(C(=O)Nc2nc(C)cs2)c1	-6.97%	
CC1(C)C(C=C(Cl)Cl)C1C(=O)NC(O)C(=O)c1ccccc1 (stereo not drawn)	3.88%	
COc1ccc(N(CC(=O)Nc2cccc3ccccc23)S(C)(=O)=O)c(OC)c1	9.66%	
CCCCS(=O)(=O)N1C2=NC(C(=O)OC)=C(C(=O)OC)[C@@H]3N(Cc4ccccc4)c4ccccc4[C@]23C[C@H]1C(=O)OC	-16%	
COc1ccc(NC(=O)c2sc3nc(C)nc(N4CCN(c5ccccn5)CC4)c3c2C)c(OC)c1	-8.26%	
CCc1ccc(OCC(O)CN2CCN(CCO)CC2)cc1 (stereo not drawn)	5.76%	
COc1cccc(-n2c(N)cc(=O)nc2SCC(=O)Nc2cc(C)on2)c1	21.7%	
Cc1ccccc1C(=O)N1CCN(c2ccc(NC(=O)c3cccs3)cc2)CC1	13.1%	
Brc1ccc(-c2csc(N/N=C/c3ccc4c(c3)OCO4)n2)cc1		2.82 µM (active)
CCOc1ccccc1Nc1ccc2nonc2c1[N+](=O)[O-]	1.09%	
Cc1cc(=O)[nH]c(SCC(N)=O)c1C#N	-20.3%	
C(=N\Nc1ccc2ccccc2n1)/c1ccc2c(c1)OCO2		50.1 µM (active)
COc1cc2c(cc1OC)CN(C(=O)c1cc(S(=O)(=O)N3CCCCC3)ccc1Cl)CC2	8.46%	
Cc1cc(C)nc(S/C=C/C(=O)c2ccccc2)n1		20 µM (active)
CCN1C(=O)/C(=C2/Sc3ccccc3N2CCCS(=O)(=O)O)SC1=S	8.36%	79.4 µM (active)
Oc1c(C=Nc2cccc3nsnc23)ccc2ccccc12		44.7 µM (active)
CCc1cc(=O)oc2c(C)c(OCC(=O)NCCN3CCOCC3)ccc12	9.5%	
CNC(=O)[C@]1(C(F)(F)F)C[C@H](CCc2ccccc2)CCCO1	-10.7%	
CCCn1c(CCNc2nc(-c3ccc(OC)cc3)cs2)nc2ccccc21	-0.532%	
Cc1ccccc1N1CC(C(=O)Nc2nnc(SCCC3OCCO3)s2)CC1=O (stereo not drawn)	-15.5%	
CCc1ccc(-n2c(=S)sc3c(=O)n(-c4ccccc4OC)c(=S)[nH]c32)cc1	-10.9%	

Compound	largest response in the series, negative = inhibition	Potency
O=[N+]([O-])c1cc([N+](=O)[O-])c2cccnc2c1O		39.8 µM (active)
COc1cccc(NC(=O)CN(C)C(=O)c2ccccc2CCc2ccccc2)c1	4.61%	
Oc1ccc(C2Nc3cccc4cccc(c34)N2)cc1		35.5 µM (active)
CC(NC(=O)Nc1cccc([N+](=O)[O-])c1)c1ccc2c(c1)OCO2 (stereo not drawn)	-3.6%	
CCCCNC(=O)CCn1nc(-c2ccc(Cl)cc2)ccc1=O	10.2%	
CN(Cc1ccccc1)C(=O)CSc1nc2ccccc2[nH]1	9.63%	
CSc1nc2sc3c(c2c(=O)[nH]1)CCc1ccccc1-3	2.54%	
COc1ccc(-c2n[nH]c3c2CN(C(=O)c2ccc(F)cc2)CC3)cc1	5.79%	
COc1cc(OC)cc(C(=O)NCCCn2ccnc2)c1	5.91%	
COC(=O)CNC(c1ccccc1Cl)c1cc(Br)ccc1NC(=O)CCN1CCOCC1 (stereo not drawn)		56.2 µM (active)
N=c1c2c3c(sc2ncn1N)CCCC3	13.2%	
COc1ccc(C(C(=O)NC2CCCC2)N(CCCO)C(=O)Cn2nnc(-c3ccc(C)o3)n2)cc1 (stereo not drawn)	1.56%	
COc1ccc(C(=O)Nc2ccc(NC(=O)C(C)C)nc2)cc1	27.7%	
CNS(=O)(=O)c1ccc(NC(=O)Nc2ccc3c(c2)OCO3)cc1	-9.71%	
C=CCn1c(CCc2ccc(OC(C)C)cc2)n[nH]c1=S	14.2%	
CC1=CCC2C(=O)N(c3cccc(C(=O)NC(C)c4ccccc4)c3)C(=O)C2C1 (stereo not drawn)	5.16%	
c1ccc(-c2cc(-c3nnc4sc(-c5ccccn5)nn34)[nH]n2)cc1	0.622%	
C/C=C\C=C\C(=O)N1CC2(CC(c3cccc(NC(=O)/C(C)=C\C)c3)=NO2)C[C@H]1C(N)=O (stereo partly drawn)		15.8 µM (active)
COc1ccc([N+](=O)[O-])cc1NCC(=O)c1ccc(C)cc1	-11.6%	
CCOC(=O)c1c(-c2ccc(-c3ccccc3)cc2)csc1NC(=O)CCC(=O)O	-8.3%	
Cc1ccc(OCCCC(=O)Nc2ccc(S(=O)(=O)Nc3cc(C)nc(C)n3)cc2)cc1	5.46%	
O=[N+]([O-])c1cccc2ncccc12	8.82%	
CCn1c(-c2ccncc2)n[nH]c1=S		39.8 µM (active)

Compound	largest response in the series, negative = inhibition	Potency
CCOC(=O)C1(C)NC(c2ccco2)C2C(=O)N(c3ccccc3)C(=O)C21 (stereo not drawn)	27.2%	
Cc1ccc(-n2c(SCC(=O)NCCC3=CCCCC3)nc3n[nH]c(C)c3c2=N)cc1Cl	14.5%	
CCOCCCNc1nc(-c2ccccc2)nc2ccccc12	14.7%	
O=[N+]([O-])/C=C/c1ccc2c(ccn2Cc2ccccc2)c1		25.1 µM (active)
CC(C)CCN1NC2(CCC(C)CC2)NC1=S (stereo not drawn)		79.4 µM (active)
COc1ccc(C(=O)O/N=C(\N)Cc2ccc(Cl)cc2Cl)cc1OC	0.628%	
CCN1CCCC1CNC(=O)c1cc2cc(OC)c(OC)cc2[nH]1 (stereo not drawn)	18.4%	
C/C(CC1CC(C)(C)OC1=O)=N/Nc1nc(-c2ccccc2)cs1 (stereo not drawn)		50.1 µM (active)
C=C1CCN(C(CC(C)C)C(=O)NCc2cc(OC)c(OC)c(OC)c2)S(=O)(=O)c2ccccc21 (stereo not drawn)	-15.6%	
COc1ccccc1NC(=O)c1ccc2nc(N3C(=O)CCC3=O)sc2c1	10.7%	
CCOC(=O)c1c(NC(=S)NC(=O)c2ccco2)sc2c1CCCC2	-0.0002%	
Cc1ccc(OCCCn2c(=O)oc3ccccc32)cc1	-10.3%	
Cc1cccc(C2=N/C(=C/c3cccs3)C(=O)O2)c1	-1.85%	
COc1ccc(NC(=O)c2ccco2)cc1NC(=O)c1ccc(C#N)cc1F	6.39%	
CC(NCCc1ccc(S(N)(=O)=O)cc1)C(=O)NCc1ccccc1 (stereo not drawn)	4.54%	
Cc1cc(C)c([N+](=O)[O-])cc1-c1ccc(/C=N/NC(=O)c2nonc2N)o1	-8.88%	
O=C(/C=C/c1ccco1)Nc1ccc(Oc2ccccc2)cc1	2.06%	
COc1ccc(/C=C/c2c(-c3cccc(C)c3)oc3ccc(-c4ccc5c(c4)OCO5)cc23)cc1	1.24%	
COC(=O)c1cc(OCC(=O)NC2CCCc3ccccc32)cc(C(=O)OC)c1 (stereo not drawn)	-18.9%	
N=c1c2c(-c3ccccc3)c(-c3ccccc3)oc2ncn1Cc1ccco1	-5.12%	
COC/C=C/C1=CC2=CC(=O)C(C)(OC(=O)CCC(=O)OC)C(=O)C2=CO1 (stereo not drawn)	-28.3%	56.2 µM (active)
Cc1ccc2c(c1)N(CC(=O)N1CCCC(C)C1)C(=O)CO2 (stereo not drawn)	5.13%	
Cc1c(C=O)c2ccccc2n1CCOc1ccccc1	-1.13%	

Compound	largest response in the series, negative = inhibition	Potency
O=C(CN1CCN(c2ccc(O)cc2)CC1)NC1CCCc2ccccc21 (stereo not drawn)		17.8 µM (active)
COc1cc(OC)c2c(C)cc(=O)oc2c1C(CCN1CCCCC1)c1ccc(N(C)C)cc1 (stereo not drawn)	-9.21%	
COc1ccc(-c2nc3ccccc3c(=O)n2CCc2ccc(O)cc2)cc1	-0.523%	
COc1ccccc1NC(=O)CCC(=O)N1CC(C)Oc2ccc(C)cc21 (stereo not drawn)	6.52%	
COc1ccccc1CNC(=O)C1CCN(S(=O)(=O)c2ccc3c(c2)CC(C)N3C(=O)C2CC2)CC1 (stereo not drawn)	-7.76%	
COc1ccc(NC(=O)CCCN2C(=O)C(c3ccccc3)Oc3cccnc32)cc1 (stereo not drawn)	1.64%	
CCOc1ccc2nc(Nc3nc4ccc(NC(C)=O)cc4s3)sc2c1	-21.4%	
C/C(=N\Nc1ncc(Cl)cc1Cl)c1cccs1		39.8 µM (active)
CCCOc1ccc(CNC(=O)C2CCN(c3nn4c(=O)cc(C)nc4s3)CC2)cc1	7.3%	
CC(=O)OCC1OC(C#CCCCc2ccccc2)C=CC1OC(C)=O (stereo not drawn)	17.9%	
CCOc1ccc(C(=O)Nc2c3c(nn2-c2ccccc2)CS(=O)(=O)C3)cc1	11.5%	
Cc1cc(C)n(-c2ccc(NC(=O)C3CCCCN3C(=O)c3cccs3)cc2)n1 (stereo not drawn)	4.09%	
C[C@H]1Cc2c(COc3ccccc3)nc3c(c2CO1)CN(C(=O)NCc1ccco1)CC3	2.41%	
COc1cc(NC(=S)N2CCCC(C)C2)c(OC)cc1Cl (stereo not drawn)		14.1 µM (active)
COc1ccc(N2C(=O)CC(N3CCC(C(N)=O)CC3)C2=O)cc1 (stereo not drawn)	-13.3%	
NS(=O)(=O)c1cccc(NC(=O)CN2CCCc3ccccc32)c1	17%	
CC(=O)c1c(-c2ccccc2)c2ccccc2[nH]c1=O	28.5%	
N#CC1=C(N)C(C#N)(C#N)[C@H](c2ccsc2)[C@H]2COCC=C12		2.51 µM (active)
CCOc1ccc(N(CC(=O)NCC2CCCO2)S(=O)(=O)c2ccc(C)cc2)cc1 (stereo not drawn)	9.58%	
COc1cccc(NC(=O)C/C(C)=N/NC(=O)C2CCCCC2)c1	9.15%	
COC(=O)c1cccc(N(CC(=O)NCC2CCCO2)C(=O)CCC(=O)Nc2cc(C)on2)c1 (stereo not drawn)	-5.12%	
COC(=O)Nc1ccc(S(=O)(=O)Nc2cc(OC)nc(OC)n2)cc1	-10.4%	

— PubChem BioAssay AID1490 (National Center for Advancing Translational Sciences (NCATS), 2009)
